Results filed as inconclusive are left out. The source made the active and inactive calls. The call rests on the fitted dose curve; in most records, active means well fitted inhibition curve with a large enough effect; inconclusive means small, poorly fitted or top-dose-only effect; inactive means no such curve, though single readings can be large or run the other way.
Molecular target: Cytochrome P450 3A4 (Homo sapiens) (UniProt P08684)
Assay: qHTS Assay for Inhibitors and Substrates of Cytochrome P450 3A4 (AID 884); further: nearly all actives have a fitted effect of over 50% in size
Conditions: recombinant CYP3A4, Luciferin-PPXE luminescence; series mostly up to 57.1 µM; activity change, negative = inhibition: at the top concentration
Description: NIH Molecular Libraries Screening Centers Network [MLSCN]
NIH Chemical Genomics Center [NCGC]
The P450 gene superfamily is involved in the metabolism and clearance of xenobiotics. This assay used human CYP3A4 to measure the dealkylation of luciferin-6' phenylpiperazinylyl (Luciferin-PPXE; […]) to luciferin. The luciferin is then measured by luminescence after the addition of a luciferase detection reagent. Luciferin-PPXE concentration in the assay was equal to its KM for CYP3A4. Inhibitors and some substrates limit the production of luciferin, and decrease measured luminescence.
NCGC Assay Protocol Summary:
Two uL of enzyme and substrate mix (final concentrations: 20nM CYP3A4, 25uM Luciferin-PPXE, 200mM KPO4) were dispensed into a white, solid bottom 1536-well microtiter plate. 23nL of compound was transferred by a pin tool. The plate was incubated at RT for 10 min. Two uL of an NADPH regeneration solution (Promega supplied reagent) was dispensed and the reaction was allowed to continue for 60 min at RT. Then the reaction was stopped by reconstituted luciferin detection buffer. After another 20 min of incubation the plate was read on the ViewLux (Perkin Elmer) at 60 sec exposure and 2x2 binning. This protocol was carried out with Promega-Glo reagents and further information can be found at http://www.promega.com/tbs/tb325/tb325.pdf. Data were normalized to the to AC100 inhibition (57 uM ketoconazole).
Keywords: P450, CYP3A4, Luciferase, MLSMR, MLSCN, NIH Roadmap, qHTS, NCGC
On the % scale 0 is the no-effect control and ±100 the full control effect; potency means the concentration at half of the fitted maximal effect.

Chain of Cytochrome P450 3A4 (Homo sapiens) (P08684 whole entry, looked up): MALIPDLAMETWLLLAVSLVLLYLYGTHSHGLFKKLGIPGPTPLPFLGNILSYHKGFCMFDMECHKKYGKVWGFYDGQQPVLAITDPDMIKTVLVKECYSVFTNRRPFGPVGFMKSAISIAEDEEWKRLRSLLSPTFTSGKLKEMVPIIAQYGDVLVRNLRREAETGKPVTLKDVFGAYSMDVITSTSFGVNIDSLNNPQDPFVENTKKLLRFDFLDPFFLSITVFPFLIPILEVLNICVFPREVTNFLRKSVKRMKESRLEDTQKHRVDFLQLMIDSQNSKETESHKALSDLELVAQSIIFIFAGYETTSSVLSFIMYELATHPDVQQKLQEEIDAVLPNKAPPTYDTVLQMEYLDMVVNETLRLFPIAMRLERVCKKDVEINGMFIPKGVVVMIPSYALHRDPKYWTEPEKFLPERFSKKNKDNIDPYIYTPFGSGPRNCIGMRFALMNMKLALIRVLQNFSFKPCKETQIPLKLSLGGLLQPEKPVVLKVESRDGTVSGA

Question: `COc1ccc(C(=O)N2CCC[C@@]3(CCN(CC(C)C)C3)C2)cc1` was tested. Which Potency did it give?
Answer: 7.94 µM (active)

Question: How did the Potency turn out when `Cn1cccc1C(=O)N1CCC[C@@]2(CCN(c3cccc(-c4ccccc4)c3)C2)C1` was run?
Answer: 7.94 µM (active)

Question: For `COc1ccccc1CNc1ncnc2ccc(-c3ccccc3C#N)cc12`, which Potency is on record?
Answer: 3.98 µM (active)

Question: How did the Potency turn out when `COc1cccc(-c2nccc(NCc3cccnc3)n2)c1` was run?
Answer: 1.26 µM (active)

Question: For `CS(=O)(=O)N1CCC2(CC1)CN(C(c1ccccc1)c1ccccc1)C2`, which “activity change, negative = inhibition” value is on record?
Answer: 307% (inactive)

Question: Which “activity change, negative = inhibition” value does the source give for `CC1=CC(=O)CC(C)(C)C1(O)/C=C/C(C)=C\C(=O)O` (stereo not given) here?
Answer: -22.6% (inactive)

Question: `CC1=CC2C(CC1=O)C(C)=CCC2C(C)C` (stereo not given) was tested. Which “activity change, negative = inhibition” value did it give?
Answer: -8.48% (inactive)

Question: With `O=C(c1cnccn1)N1CCC2(CC1)CCN(c1ccccc1)CC2` as the molecule, how does the “activity change, negative = inhibition” value read?
Answer: 36.7% (inactive)

Question: Which Potency does the source give for `COc1cccc(-c2ccc3ncnc(NC4CC4)c3c2)c1` here?
Answer: 2 µM (active)

Question: For `COc1ccc(NC(=O)N2CCC3(CC2)CCN(C(=O)c2cccc(F)c2)CC3)cc1`, which “activity change, negative = inhibition” value is on record?
Answer: 97.4% (inactive)

Question: Which Potency does the source give for `Cc1cccc(CNc2ccnc(-c3cccc(C#N)c3)n2)c1` here?
Answer: 1.26 µM (active)

Question: `COc1ccc2[nH]cc(CCNc3nc(-c4ccc(N(C)C)cc4)nc4ccccc34)c2c1` was tested. Which Potency did it give?
Answer: 2.51 µM (active)

Question: Which Potency does the source give for `COc1ccccc1CNc1ccnc(-c2cccc(C#N)c2)n1` here?
Answer: 3.98 µM (active)

Question: Which “activity change, negative = inhibition” value does the source give for `CCNc1ncc2nc(-c3ccc(Cl)cc3)c(=O)n(Cc3ccc(F)cc3)c2n1` here?
Answer: 49.1% (inactive)

Question: With `COc1ccc2[nH]cc(CCNc3ncnc4ccc(-c5ccc(C(=O)N(C)C)cc5)cc34)c2c1` as the molecule, how does the Potency read?
Answer: 2.51 µM (active)

Question: Which “activity change, negative = inhibition” value does the source give for `O=C(Oc1ccccc1)N1CCC2(CC1)CN(c1ccccn1)C2` here?
Answer: 128% (inactive)

Question: For `O=C(c1cccc(F)c1)N1CCC2(CC1)CCN(c1ccccn1)CC2`, which “activity change, negative = inhibition” value is on record?
Answer: 68.7% (inactive)

Question: How did the Potency turn out when `COc1ccccc1-c1nc(N(C)Cc2ccco2)c2ccccc2n1` was run?
Answer: 7.94 µM (active)

Question: `COc1ccccc1CCn1c(=O)c(-c2cccs2)nc2cncnc21` was tested. Which Potency did it give?
Answer: 3.16 µM (active)

Question: With `FC(F)(F)c1ccccc1-c1nc(NC2CC2)c2ccccc2n1` as the molecule, how does the Potency read?
Answer: 3.16 µM (active)

Question: Which Potency does the source give for `CC(=O)NCCNc1nc(-c2ccccc2C)nc2ccccc12` here?
Answer: 5.01 µM (active)

Question: For `COc1cccc(-c2ccc3ncnc(N(C)C)c3c2)c1`, which Potency is on record?
Answer: 7.94 µM (active)

Question: How did the “activity change, negative = inhibition” value turn out when `N#Cc1cccc(NC(=O)N2CC3(CCN(C(=O)c4cnccn4)CC3)C2)c1` was run?
Answer: 14.3% (inactive)

Question: For `Cc1cnc(CNc2nc(-c3ccc(N(C)C)cc3)nc3ccccc23)cn1`, which Potency is on record?
Answer: 5.01 µM (active)

Question: How did the Potency turn out when `Cc1cccc(CNc2cc(-c3ccoc3)ncn2)c1` was run?
Answer: 7.94 µM (active)

Question: For `COCCn1c(=O)c(-c2cn(C)c3ccccc23)nc2cnc(Oc3ccc(OC)cc3)nc21`, which Potency is on record?
Answer: 3.98 µM (active)

Question: Which Potency does the source give for `O=c1c(-c2ccccc2)coc2cc(O)cc(O)c12` here?
Answer: 20 µM (active)

Question: How did the “activity change, negative = inhibition” value turn out when `C[N+](C)(C)CC(O)CC(=O)O` (stereo not given) was run?
Answer: -2.81% (inactive)

Question: For `Cc1cnc(CNc2ccnc(-c3cccnc3)n2)cn1`, which Potency is on record?
Answer: 5.01 µM (active)

Question: `CN(C)Cc1ccccc1-c1cncnc1NCc1cccnc1` was tested. Which Potency did it give?
Answer: 1.58 µM (active)

Question: With `C/C(=C\COc1cc(=O)[nH]c2ccccc12)CCC(O)C(C)(C)O` (stereo not given) as the molecule, how does the “activity change, negative = inhibition” value read?
Answer: -27.8% (inactive)

Question: `COc1cccc(-c2nccc(NCc3ccc(OC)cc3OC)n2)c1` was tested. Which Potency did it give?
Answer: 3.16 µM (active)

Question: How did the Potency turn out when `Cc1cnc(CNc2nc(-c3ccccc3C(F)(F)F)nc3ccccc23)cn1` was run?
Answer: 5.01 µM (active)

Question: For `COc1ccc(NC(=O)N2CCC3(CC2)CCN(C(=O)c2cccn2C)CC3)cc1`, which “activity change, negative = inhibition” value is on record?
Answer: 35.9% (inactive)

Question: Which Potency does the source give for `c1cn(-c2ccnc(-c3ccc4c(c3)OCO4)n2)cn1` here?
Answer: 0.631 µM (active)

Question: With `c1nc(NCCN2CCOCC2)c2cc(-c3ccc4c(c3)OCO4)ccc2n1` as the molecule, how does the Potency read?
Answer: 5.01 µM (active)

Question: For `COc1ccc2[nH]cc(CCNc3ccnc(-c4ccc(N(C)C)cc4)n3)c2c1`, which Potency is on record?
Answer: 5.01 µM (active)

Question: For `COCCNc1nc(-c2cccc(OC)c2)nc2ccccc12`, which Potency is on record?
Answer: 5.01 µM (active)

Question: How did the Potency turn out when `COc1ccccc1CNc1cc(-c2cccc(NS(C)(=O)=O)c2)ncn1` was run?
Answer: 5.01 µM (active)

Question: `N#Cc1cccc(-c2nccc(-n3ccnc3)n2)c1` was tested. Which Potency did it give?
Answer: 2.51 µM (active)

From PubChem BioAssay (NCATS)
